# According to article PMC7862700, “An all-to-all approach to the identification of sequence-specific readers for epigenetic DNA modifications on cytosine”:
# Key:
# Assay in all cases: DAPPL (digital affinity profiling via proximity ligation, sequencing); 10 mM Tris-HCl pH 7.5, 50 mM NaCl, 1 mM DTT, 4% glycerol, room temperature, 30 min; GST-TFs on glutathione beads, 16-mer random dsDNA library, 0.1% formaldehyde crosslink after washing; high values mean tight binding
# FEV = biological target: T1, FEV (Homo sapiens, UniProt Q99581 1-238); conditions: protein: recombinant; tags: N-terminal GST; dsDNA, one strand shown
# T1 sequence: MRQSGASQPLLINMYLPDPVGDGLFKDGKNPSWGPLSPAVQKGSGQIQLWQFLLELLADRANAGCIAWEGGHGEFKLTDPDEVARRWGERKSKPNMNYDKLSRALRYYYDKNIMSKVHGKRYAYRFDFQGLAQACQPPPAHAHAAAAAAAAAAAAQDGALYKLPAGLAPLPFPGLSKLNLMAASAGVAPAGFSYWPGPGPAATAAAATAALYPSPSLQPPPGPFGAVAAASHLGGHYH
# Method in brief: (§1)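 Beads coated with glutathione captured GST-fused human transcription factors that had been expressed in yeast, and the factors were then given DNA barcodes and pooled with a tag-only sample. The pools were incubated with 200 nmole of a random double-stranded 16-mer DNA library in Tris/NaCl/DTT/glycerol buffer for 30 min at room temperature, washed, crosslinked with 0.1% formaldehyde and proximity-ligated with BsaI/T4 ligase at 37 °C for 1 h. PCR amplification and Illumina NextSeq500 sequencing came last. Binding signal is each hexamer's read frequency for a factor divided by its frequency for the tag-only sample.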
# ETV5 = ETV5 (Homo sapiens, UniProt P41161 1-510); conditions: protein: recombinant; tags: N-terminal GST; dsDNA, one strand shown
# ETV5, sequence (P41161 whole entry): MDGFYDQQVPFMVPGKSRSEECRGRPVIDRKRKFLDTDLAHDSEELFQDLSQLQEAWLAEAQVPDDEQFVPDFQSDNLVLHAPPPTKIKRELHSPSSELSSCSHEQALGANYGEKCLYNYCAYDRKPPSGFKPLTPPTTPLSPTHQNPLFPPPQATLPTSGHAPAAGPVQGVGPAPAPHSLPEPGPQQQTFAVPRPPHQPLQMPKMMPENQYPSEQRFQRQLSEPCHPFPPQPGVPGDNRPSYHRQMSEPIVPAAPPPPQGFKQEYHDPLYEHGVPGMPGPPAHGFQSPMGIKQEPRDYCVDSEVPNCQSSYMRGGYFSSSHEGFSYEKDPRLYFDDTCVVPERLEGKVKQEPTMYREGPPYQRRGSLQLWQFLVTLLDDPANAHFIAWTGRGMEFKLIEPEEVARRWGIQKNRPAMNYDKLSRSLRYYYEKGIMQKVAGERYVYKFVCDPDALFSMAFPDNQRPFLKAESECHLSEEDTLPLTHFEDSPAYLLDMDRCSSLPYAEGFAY
# Method in brief: as §1
# HSF1 = HSF1 (Homo sapiens, UniProt Q00613 1-529); conditions: protein: recombinant; tags: N-terminal GST; chain copies: 3; dsDNA, one strand shown
# HSF1, sequence (Q00613 whole entry): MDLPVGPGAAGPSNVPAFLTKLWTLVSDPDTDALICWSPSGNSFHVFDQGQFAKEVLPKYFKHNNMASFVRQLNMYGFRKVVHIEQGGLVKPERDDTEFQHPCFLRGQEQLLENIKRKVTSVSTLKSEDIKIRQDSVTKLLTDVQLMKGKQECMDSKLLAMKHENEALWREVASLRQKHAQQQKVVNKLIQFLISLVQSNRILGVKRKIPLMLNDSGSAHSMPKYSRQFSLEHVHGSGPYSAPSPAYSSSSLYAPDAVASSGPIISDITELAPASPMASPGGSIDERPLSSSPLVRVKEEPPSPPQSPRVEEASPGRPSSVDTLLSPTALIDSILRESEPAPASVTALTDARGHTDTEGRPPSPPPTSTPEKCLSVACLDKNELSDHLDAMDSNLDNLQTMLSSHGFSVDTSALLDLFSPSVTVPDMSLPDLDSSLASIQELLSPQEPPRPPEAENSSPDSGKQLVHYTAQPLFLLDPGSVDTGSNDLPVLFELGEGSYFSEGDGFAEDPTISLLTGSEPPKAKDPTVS
# Method in brief: as §1
# SPIC = biological target: T2, SPIC (Homo sapiens, UniProt Q8N5J4 1-248); conditions: protein: recombinant; tags: N-terminal GST; dsDNA, one strand shown
# T2 sequence: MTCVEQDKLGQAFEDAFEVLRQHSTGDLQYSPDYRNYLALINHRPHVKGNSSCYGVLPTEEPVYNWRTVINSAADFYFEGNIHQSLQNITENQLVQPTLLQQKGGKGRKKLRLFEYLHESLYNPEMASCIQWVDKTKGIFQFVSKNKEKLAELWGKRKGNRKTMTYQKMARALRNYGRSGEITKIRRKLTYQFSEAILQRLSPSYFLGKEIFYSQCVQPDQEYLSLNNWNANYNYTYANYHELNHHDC
# Method in brief: as §1
# ELF4 = ELF4 (Homo sapiens, UniProt Q99607 1-663); conditions: protein: recombinant; tags: N-terminal GST; dsDNA, one strand shown
# ELF4, sequence (Q99607 whole entry): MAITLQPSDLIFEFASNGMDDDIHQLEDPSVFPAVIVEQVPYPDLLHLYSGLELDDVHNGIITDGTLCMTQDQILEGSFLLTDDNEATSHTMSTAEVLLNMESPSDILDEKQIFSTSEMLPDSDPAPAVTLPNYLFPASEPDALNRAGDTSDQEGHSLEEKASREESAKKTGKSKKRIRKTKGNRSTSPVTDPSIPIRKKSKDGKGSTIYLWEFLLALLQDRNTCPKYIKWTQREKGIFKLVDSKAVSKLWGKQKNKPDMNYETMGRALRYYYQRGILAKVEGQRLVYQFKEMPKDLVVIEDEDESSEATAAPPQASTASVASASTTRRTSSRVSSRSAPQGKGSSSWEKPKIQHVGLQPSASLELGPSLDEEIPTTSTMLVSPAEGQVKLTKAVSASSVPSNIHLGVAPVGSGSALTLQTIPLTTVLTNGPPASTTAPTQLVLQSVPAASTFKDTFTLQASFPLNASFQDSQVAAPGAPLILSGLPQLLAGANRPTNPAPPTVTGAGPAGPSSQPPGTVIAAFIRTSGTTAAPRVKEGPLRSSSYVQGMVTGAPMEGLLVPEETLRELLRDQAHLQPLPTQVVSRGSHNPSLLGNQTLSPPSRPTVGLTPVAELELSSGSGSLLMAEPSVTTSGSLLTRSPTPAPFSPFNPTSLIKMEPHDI
# Method in brief: as §1
# ELK4 = biological target: T3, ELK4 (Homo sapiens, UniProt P28324-2 1-405); conditions: protein: recombinant; tags: N-terminal GST; dsDNA, one strand shown
# T3 sequence: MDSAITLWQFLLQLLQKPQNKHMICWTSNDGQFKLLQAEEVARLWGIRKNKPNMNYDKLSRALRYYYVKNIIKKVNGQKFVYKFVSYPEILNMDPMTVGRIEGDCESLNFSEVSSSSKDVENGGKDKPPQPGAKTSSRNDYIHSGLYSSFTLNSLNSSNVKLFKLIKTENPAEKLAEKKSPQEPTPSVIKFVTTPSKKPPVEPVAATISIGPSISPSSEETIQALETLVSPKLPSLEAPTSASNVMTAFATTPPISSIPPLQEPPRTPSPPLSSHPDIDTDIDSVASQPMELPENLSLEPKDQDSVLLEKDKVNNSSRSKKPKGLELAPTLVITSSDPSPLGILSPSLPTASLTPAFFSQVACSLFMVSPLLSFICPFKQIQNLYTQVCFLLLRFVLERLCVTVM
# Method in brief: as §1
# ETV2 = biological target: T4, ETV2 (Homo sapiens, UniProt O00321 1-342); conditions: protein: recombinant; tags: N-terminal GST; dsDNA, one strand shown
# T4 sequence: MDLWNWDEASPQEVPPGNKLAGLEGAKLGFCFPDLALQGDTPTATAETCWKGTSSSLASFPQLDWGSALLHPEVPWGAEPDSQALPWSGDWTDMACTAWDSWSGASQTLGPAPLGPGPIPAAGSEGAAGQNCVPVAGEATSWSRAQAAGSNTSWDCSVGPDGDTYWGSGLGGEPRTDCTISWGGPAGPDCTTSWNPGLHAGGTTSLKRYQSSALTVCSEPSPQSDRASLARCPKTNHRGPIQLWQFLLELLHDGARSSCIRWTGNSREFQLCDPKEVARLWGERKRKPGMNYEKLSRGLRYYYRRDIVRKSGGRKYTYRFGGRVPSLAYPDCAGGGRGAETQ
# Method in brief: as §1
# ELF3 = biological target: T5, ELF3 (Homo sapiens, UniProt P78545 1-371); conditions: protein: recombinant; tags: N-terminal GST; dsDNA, one strand shown
# T5 sequence: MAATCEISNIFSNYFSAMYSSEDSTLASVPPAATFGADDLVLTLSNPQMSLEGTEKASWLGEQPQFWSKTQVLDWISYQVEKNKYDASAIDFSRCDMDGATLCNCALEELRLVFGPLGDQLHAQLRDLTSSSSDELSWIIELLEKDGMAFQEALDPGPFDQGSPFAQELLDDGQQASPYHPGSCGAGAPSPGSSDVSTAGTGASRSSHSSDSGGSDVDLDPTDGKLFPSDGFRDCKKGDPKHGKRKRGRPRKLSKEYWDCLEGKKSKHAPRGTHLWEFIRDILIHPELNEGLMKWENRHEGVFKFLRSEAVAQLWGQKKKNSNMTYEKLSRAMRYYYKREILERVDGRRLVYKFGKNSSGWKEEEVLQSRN
# Method in brief: as §1
# CRX = CRX (Homo sapiens, UniProt O43186 1-299); conditions: protein: recombinant; tags: N-terminal GST; dsDNA, one strand shown
# CRX, sequence (O43186 whole entry): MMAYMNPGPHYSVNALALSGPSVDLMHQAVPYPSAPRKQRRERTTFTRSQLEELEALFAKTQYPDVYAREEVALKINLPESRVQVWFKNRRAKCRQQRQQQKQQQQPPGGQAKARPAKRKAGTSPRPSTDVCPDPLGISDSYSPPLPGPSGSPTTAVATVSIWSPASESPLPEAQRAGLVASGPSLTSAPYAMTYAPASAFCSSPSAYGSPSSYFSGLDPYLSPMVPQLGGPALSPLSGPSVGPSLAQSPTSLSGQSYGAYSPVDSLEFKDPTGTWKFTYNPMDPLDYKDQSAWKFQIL
# Method in brief: as §1
# ETV1 = ETV1 (Homo sapiens, UniProt P50549 1-477); conditions: protein: recombinant; tags: N-terminal GST; dsDNA, one strand shown
# ETV1, sequence (P50549 whole entry): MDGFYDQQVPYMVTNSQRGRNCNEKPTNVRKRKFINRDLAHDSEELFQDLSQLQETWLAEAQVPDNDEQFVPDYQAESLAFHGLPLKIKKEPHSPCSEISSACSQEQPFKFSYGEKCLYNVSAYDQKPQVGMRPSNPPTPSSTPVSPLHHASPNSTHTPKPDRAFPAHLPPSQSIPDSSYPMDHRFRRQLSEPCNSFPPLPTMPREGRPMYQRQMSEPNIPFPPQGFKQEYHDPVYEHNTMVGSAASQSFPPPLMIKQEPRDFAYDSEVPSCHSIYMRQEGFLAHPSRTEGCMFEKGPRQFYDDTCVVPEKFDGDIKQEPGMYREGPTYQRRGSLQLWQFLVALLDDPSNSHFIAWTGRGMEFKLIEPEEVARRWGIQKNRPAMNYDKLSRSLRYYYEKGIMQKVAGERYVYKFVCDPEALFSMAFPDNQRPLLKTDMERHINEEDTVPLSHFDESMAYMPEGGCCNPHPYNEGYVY
# Method in brief: as §1
# ERF = biological target: T6, ERF (Homo sapiens, UniProt P50548 1-548); conditions: protein: recombinant; tags: N-terminal GST; dsDNA, one strand shown
# T6 sequence: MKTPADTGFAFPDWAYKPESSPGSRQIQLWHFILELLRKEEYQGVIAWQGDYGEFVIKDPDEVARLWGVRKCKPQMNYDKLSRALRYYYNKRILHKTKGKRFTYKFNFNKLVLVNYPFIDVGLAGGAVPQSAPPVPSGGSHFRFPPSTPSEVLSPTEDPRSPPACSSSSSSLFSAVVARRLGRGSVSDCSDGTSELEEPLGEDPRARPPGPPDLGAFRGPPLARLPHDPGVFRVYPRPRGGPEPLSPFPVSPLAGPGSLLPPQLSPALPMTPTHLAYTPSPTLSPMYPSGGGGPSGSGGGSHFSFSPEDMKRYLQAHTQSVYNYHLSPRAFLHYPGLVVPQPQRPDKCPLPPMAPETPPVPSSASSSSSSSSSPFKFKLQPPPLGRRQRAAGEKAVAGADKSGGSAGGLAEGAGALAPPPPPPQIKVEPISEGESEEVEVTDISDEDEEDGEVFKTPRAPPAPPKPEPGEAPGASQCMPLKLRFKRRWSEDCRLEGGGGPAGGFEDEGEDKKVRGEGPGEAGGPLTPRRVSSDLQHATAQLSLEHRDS
# Method in brief: as §1
# ETV3L = biological target: T7, ETV3L (Homo sapiens, UniProt Q6ZN32 1-361); conditions: protein: recombinant; tags: N-terminal GST; dsDNA, one strand shown
# T7 sequence: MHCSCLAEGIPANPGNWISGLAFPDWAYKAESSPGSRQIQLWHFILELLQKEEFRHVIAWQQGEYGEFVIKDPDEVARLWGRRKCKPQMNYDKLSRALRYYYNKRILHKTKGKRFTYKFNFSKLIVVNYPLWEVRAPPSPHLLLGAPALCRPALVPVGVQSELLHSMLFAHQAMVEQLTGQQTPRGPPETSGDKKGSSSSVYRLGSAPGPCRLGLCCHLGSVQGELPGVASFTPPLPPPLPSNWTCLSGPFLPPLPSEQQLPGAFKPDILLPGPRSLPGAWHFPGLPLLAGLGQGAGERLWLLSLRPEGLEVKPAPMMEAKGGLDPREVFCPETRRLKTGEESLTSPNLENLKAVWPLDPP
# Method in brief: as §1
# ETS2 = biological target: T8, ETS2 (Homo sapiens, UniProt P15036 1-469); conditions: protein: recombinant; tags: N-terminal GST; dsDNA, one strand shown
# T8 sequence: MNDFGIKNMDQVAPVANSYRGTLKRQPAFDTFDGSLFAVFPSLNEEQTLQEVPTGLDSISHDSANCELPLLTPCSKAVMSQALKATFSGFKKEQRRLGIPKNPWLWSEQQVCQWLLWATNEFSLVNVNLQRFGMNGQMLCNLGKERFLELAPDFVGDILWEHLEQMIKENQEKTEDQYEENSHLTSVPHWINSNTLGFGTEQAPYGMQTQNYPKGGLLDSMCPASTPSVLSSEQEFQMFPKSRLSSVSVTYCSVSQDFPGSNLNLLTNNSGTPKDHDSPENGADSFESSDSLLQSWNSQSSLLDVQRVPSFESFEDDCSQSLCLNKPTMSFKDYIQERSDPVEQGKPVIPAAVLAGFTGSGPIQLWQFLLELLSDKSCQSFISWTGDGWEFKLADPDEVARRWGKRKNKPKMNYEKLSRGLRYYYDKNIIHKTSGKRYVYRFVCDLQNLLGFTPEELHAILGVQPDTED
# Method in brief: as §1
# SPDEF = biological target: T9, SPDEF (Homo sapiens, UniProt O95238 1-335); conditions: protein: recombinant; tags: N-terminal GST; dsDNA, one strand shown
# T9 sequence: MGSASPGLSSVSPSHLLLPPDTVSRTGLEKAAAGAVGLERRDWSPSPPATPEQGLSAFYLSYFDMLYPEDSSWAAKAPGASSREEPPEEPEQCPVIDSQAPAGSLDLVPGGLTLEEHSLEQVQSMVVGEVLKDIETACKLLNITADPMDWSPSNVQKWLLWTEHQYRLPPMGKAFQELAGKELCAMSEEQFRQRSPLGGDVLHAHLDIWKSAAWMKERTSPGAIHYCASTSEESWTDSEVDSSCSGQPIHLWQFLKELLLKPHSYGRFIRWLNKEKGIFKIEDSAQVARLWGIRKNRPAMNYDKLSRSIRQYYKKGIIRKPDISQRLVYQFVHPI
# Method in brief: as §1
# ETV7 = biological target: T10, ETV7 (Homo sapiens, UniProt Q9Y603 1-341); conditions: protein: recombinant; tags: N-terminal GST; dsDNA, one strand shown
# T10 sequence: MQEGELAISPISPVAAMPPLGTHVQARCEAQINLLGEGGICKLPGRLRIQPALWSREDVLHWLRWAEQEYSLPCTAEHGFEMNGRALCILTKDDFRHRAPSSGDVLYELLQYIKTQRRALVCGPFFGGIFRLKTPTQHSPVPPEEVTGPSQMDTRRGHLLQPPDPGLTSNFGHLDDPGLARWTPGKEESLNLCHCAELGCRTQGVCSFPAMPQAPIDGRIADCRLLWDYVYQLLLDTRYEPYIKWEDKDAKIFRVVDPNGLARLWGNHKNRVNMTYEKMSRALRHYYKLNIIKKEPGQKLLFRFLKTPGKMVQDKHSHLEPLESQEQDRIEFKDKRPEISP
# Method in brief: as §1
# ELF5 = biological target: T11, ELF5 (Homo sapiens, UniProt Q9UKW6-2 1-255); conditions: protein: recombinant; tags: N-terminal GST; dsDNA, one strand shown
# T11 sequence: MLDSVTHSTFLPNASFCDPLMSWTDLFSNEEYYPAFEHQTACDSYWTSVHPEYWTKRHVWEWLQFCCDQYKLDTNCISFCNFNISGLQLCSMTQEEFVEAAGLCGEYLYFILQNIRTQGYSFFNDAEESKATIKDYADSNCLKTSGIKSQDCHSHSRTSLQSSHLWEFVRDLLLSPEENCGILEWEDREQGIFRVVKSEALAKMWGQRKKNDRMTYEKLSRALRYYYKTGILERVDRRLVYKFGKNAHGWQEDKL
# Method in brief: as §1
# ETV3 = biological target: T12, ETV3 (Homo sapiens, UniProt P41162-2 1-143); conditions: protein: recombinant; tags: N-terminal GST; dsDNA, one strand shown
# T12 sequence: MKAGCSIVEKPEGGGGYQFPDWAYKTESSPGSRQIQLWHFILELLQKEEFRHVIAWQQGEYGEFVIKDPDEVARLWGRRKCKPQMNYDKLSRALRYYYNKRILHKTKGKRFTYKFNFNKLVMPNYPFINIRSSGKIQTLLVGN
# Method in brief: as §1
# ETV6 = ETV6 (Homo sapiens, UniProt P41212 1-452); conditions: protein: recombinant; tags: N-terminal GST; dsDNA, one strand shown
# ETV6, sequence (P41212 whole entry): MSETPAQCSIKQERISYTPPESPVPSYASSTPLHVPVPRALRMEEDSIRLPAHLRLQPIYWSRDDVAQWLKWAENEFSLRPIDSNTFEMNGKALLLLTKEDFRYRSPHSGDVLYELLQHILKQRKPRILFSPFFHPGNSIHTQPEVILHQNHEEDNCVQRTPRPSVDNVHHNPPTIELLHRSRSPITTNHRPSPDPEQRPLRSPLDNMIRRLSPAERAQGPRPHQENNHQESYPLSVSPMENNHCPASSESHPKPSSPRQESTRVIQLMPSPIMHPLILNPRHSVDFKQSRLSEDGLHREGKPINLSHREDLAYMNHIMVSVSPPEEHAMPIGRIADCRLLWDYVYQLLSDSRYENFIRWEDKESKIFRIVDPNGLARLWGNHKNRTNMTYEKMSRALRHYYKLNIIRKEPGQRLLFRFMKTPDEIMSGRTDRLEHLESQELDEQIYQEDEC
# Method in brief: as §1
sequence,measurement,setting,value
CTAAAG,binding signal,FEV,"1.29 fold enrichment (6-mer frequency, TF over GST control)"
same,binding signal,ETV5,"1.29 fold enrichment (6-mer frequency, TF over GST control)"
same,binding signal,HSF1,"1.48 fold enrichment (6-mer frequency, TF over GST control)"
same,binding signal,SPIC,"1.36 fold enrichment (6-mer frequency, TF over GST control)"
same,binding signal,ELF4,"1.34 fold enrichment (6-mer frequency, TF over GST control)"
same,binding signal,ELK4,"1.44 fold enrichment (6-mer frequency, TF over GST control)"
same,binding signal,ETV2,"1.29 fold enrichment (6-mer frequency, TF over GST control)"
same,binding signal,ELF3,"1.44 fold enrichment (6-mer frequency, TF over GST control)"
same,binding signal,CRX,"1.85 fold enrichment (6-mer frequency, TF over GST control)"
same,binding signal,ETV1,"1.45 fold enrichment (6-mer frequency, TF over GST control)"
same,binding signal,ERF,"1.44 fold enrichment (6-mer frequency, TF over GST control)"
same,binding signal,ETV3L,"1.33 fold enrichment (6-mer frequency, TF over GST control)"
same,binding signal,ETS2,"1.32 fold enrichment (6-mer frequency, TF over GST control)"
same,binding signal,SPDEF,"1.26 fold enrichment (6-mer frequency, TF over GST control)"
same,binding signal,ETV7,"1.35 fold enrichment (6-mer frequency, TF over GST control)"
same,binding signal,ELF5,"1.33 fold enrichment (6-mer frequency, TF over GST control)"
same,binding signal,ETV3,"1.36 fold enrichment (6-mer frequency, TF over GST control)"
same,binding signal,ETV6,"1.23 fold enrichment (6-mer frequency, TF over GST control)"
